Measurements as given in PubChem BioAssay (NCATS).
“And” between values parts separate entries of the source, which are not always exact repeats. Equal entries are not always repeated. Results filed as inconclusive are left out. The source made the active and inactive calls. Unless noted, the call rests on the fitted dose curve; in most records, active means well fitted curve in the direction sought with a large enough effect; inconclusive means small, poorly fitted or top-dose-only effect, or another doubt; inactive means no such curve, though single readings can be large; an effect the other way counts as inactive or inconclusive.

How the values were obtained:
[1] = biological target: Protein phosphatase 1D (Homo sapiens) (UniProt O15297); assay: RapidFire Mass Spectrometry qHTS Assay for Modulators of WT P53-Induced Phosphatase 1 (WIP1) (AID 1347424);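 further: amount of dephosphorylated VEPPL-S-QETFS peptide product formed by WIP1; series mostly up to about 63 µM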
Protein phosphatase 1D (Homo sapiens), sequence (O15297 whole entry, looked up): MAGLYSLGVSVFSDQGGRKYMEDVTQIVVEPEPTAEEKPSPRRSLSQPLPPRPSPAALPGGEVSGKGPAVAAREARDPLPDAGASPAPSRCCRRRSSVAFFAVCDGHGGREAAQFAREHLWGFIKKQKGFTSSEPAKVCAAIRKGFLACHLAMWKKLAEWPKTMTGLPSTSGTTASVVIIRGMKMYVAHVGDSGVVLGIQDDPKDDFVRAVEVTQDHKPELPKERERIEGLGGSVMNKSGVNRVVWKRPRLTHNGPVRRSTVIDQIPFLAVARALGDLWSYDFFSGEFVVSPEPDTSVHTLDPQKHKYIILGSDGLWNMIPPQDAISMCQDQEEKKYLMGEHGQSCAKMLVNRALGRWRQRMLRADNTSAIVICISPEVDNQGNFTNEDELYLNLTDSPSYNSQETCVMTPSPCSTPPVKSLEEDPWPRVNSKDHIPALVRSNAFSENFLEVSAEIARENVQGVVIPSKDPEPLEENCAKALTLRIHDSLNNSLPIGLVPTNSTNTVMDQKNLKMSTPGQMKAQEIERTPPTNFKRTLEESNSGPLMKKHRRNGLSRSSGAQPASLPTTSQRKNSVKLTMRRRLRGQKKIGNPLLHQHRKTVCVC
Outline: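 Mass-spectrometric measurement of dephosphorylated peptide after a 5 min room-temperature reaction of 10 nM WIP1 with 2 uM phosphopeptide, following 1 h compound preincubation in 30 mM MgCl2 buffer.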

[2] = biological target: Protein phosphatase 1D (Homo sapiens) (UniProt O15297); assay: Rhodamine-PBP qHTS Assay for Modulators of WT P53-Induced Phosphatase 1 (WIP1) (AID 1347425)
Outline: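 WIP1 (5 nM final) was preincubated with compound for 1 hour at room temperature. It then dephosphorylated 10 uM VEPPL-pS-QETFS peptide in Tris-HCl pH 7.5 with 30 mM MgCl2. Released Pi was detected by 10 uM Rh-PBP fluorescence (ex 525/em 598 nm) read at 1-min intervals for 11 min, as delta f1 - f0.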

[3] = Primary qHTS for inhibitors of SARS-S pseudo-typed particle cell entry (AID 1479145; calls by dose curve; further: nearly all actives have a fitted effect of over 45% in size)
[4] = Primary qHTS for Huh7 cytotoxicity: counterscreen for inhibitors of MERS-S pseudotyped particle cell entry (AID 1479147; calls by dose curve)
[5] = Primary qHTS for inhibitors of MERS-S pseudo-typed particle cell entry (AID 1479149; calls by dose curve; further: nearly all actives have a fitted effect of over 60% in size)
[6] = Primary qHTS for Vero E6 cytotoxicity: counterscreen for inhibitors of SARS-S pseudo-typed particle cell entry (AID 1479150; calls by dose curve)
[7] = Primary qHTS for inhibitors of La Crosse Virus (LACV) - induced cell death in SH-SY5Y cells (AID 1508616);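 further: top concentration of the series differs between compounds; higher means more rescue of cells from virus-induced death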
Outline: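 Cytopathicity rescue screen: compounds pinned onto SH-SY5Y cells, which are then infected with LACV (MOI 0.01) and held 6 days at 37C. Percent activity is scaled between infected DMSO control and uninfected DMSO control.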

[8] = biological target: Calcium and integrin-binding protein 1 (Homo sapiens) (UniProt Q99828); assay: Primary qHTS for Identification of Calcium Integrin Binding Protein 1 (CIB1) Competitor (AID 1508620);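 further: GST tagged CIB1 binding a fluorescein labelled alphaIIb integrin peptide tracer; top concentration of the series differs between compounds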
Calcium and integrin-binding protein 1 (Homo sapiens), sequence (Q99828 whole entry, looked up): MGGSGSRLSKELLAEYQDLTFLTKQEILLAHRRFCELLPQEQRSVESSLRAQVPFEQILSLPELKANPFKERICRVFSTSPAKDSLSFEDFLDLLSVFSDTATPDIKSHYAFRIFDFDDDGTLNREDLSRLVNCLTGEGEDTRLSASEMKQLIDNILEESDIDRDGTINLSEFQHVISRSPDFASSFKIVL
Outline: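 Fluorescence polarization competition: CIB1-GST (1 uM final) preincubated with compound 15 min at room temperature, then FITC-labeled alphaIIb peptide (100 nM final) added for another 15 min. Polarization read at Ex 480/Em 540.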

[9] = qHTS to identify inhibitors of the type 1 interferon - major histocompatibility complex class I in skeletal muscle: primary screen against the NCATS Mechanism Interrogation Plate v5.0 (MIPE) Libary (AID 1347411); further: nearly all actives have a fitted effect of over 65% in size; further: potency means the concentration at half of the fitted maximal effect
Outline: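 HLA-B HiBit myoblasts, dexamethasone-free medium + 4 ng/ml IFN-b, 24 h compound, 11-pt 1:3 from 46 uM final. Readout: Nano-Glo HiBiT lytic luminescence after 10 min lysis, RT.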

[10] = Primary qHTS for small molecule stabilizers of the endoplasmic reticulum resident proteome: Secreted ER Calcium Modulated Protein (SERCaMP) assay (AID 1508630)
Outline: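 The SH-SY5Y reporter protocol was run at 3 concentrations up to 38.3 uM (primary) or 11 concentrations (follow-up): 16 h compound, 100 nM thapsigargin for 4 h, then extracellular luciferase luminescence.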

[11] = qHTS for inhibitors of adenylyl cyclases using a fission yeast platform: a pilot screen against the NCATS LOPAC library (AID 1347410)
Outline: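 GFP from fbp1-GFP reporter, read by Acumen laser cytometry, indicates AC inhibition in fission yeast expressing AC9, GNAS and PDE4D2. Cells grown 18 h in the dark at 30C with compounds, final up to 57 uM.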

[12] = Validation qHTS assay for inhibitors of Activation Induced Cytidine Deaminase (AID): UDG Counterscreen signal (AID 1347427)
Outline: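 Fluorescence at 560 nm excitation, 665 nm emission reports UDG signal after 250 mM NaOH (2x) addition and 30 min. Enzymes (AID 1 uM, UDG 2 U/mL, at 4/3x) preincubated 10 min with compound, then 4 h with 4x 250 nM DJC20/DJC23 substrate at room temperature.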

[13] = biological target: Calcium and integrin-binding protein 1 (Homo sapiens) (UniProt Q99828); assay: Validation qHTS for Identification of Calcium Integrin Binding protein 1 (CIB1) Competitor (AID 1508618)
Outline: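 Fluorescence polarization with 1 uM CIB1-GST and 100 nM FITC-alphaIIb peptide in HEPES pH 7.4, NaCl, 5 mM CaCl2, Tween20. Compounds at up to 114 uM final, preincubated with protein 15 min; read after 15 min more at RT.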

[14] = A High-Content qHTS Against Drug Library for the Identification of Small Molecules that Inhibit DYT1 Early Onset Primary Dystonia-Associated Cell Pathology (AID 1645839; calls by dose curve; further: series mostly up to about 46 µM)
Outline: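 Induced EGFP-delE TorsinA cells are imaged after 48 h of compound treatment. Punctate fusion-protein distribution gives the %pathology value, while nuclei counts flag toxicity. Wild-type EGFP-hTOR1A cells define the normal pattern.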

[15] = Confirmatory qHTS for VERO E6 Cytotoxicity Assay: Counterscreen for SARS-CoV-2 CPE Assay (AID 1508605; calls by dose curve; further: series mostly up to about 20 µM; nearly all actives have a fitted effect of over 60% in size)
[16] = Confirmatory qHTS for small molecule stabilizers of the endoplasmic reticulum resident proteome: Secreted ER Calcium Modulated Protein (SERCaMP) assay (AID 1508628); further: potency means the concentration at half of the fitted maximal effect; nearly all actives have a fitted effect of over 40% in size
Outline: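 GLuc-SERCaMP-expressing SH-SY5Y cells, pretreated 16 h with compound, are challenged with thapsigargin to empty ER calcium stores; after 4 h, coelenterazine is added directly to the medium and luminescence is imaged.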

Measured: Potency

CC(C)(C)NCC(O)c1cc(Cl)c(N)c(C(F)(F)F)c1 (centres undefined)
inactive: [1] | [2] | [3] | [4] | [5] | [6] | [7] | [8]

CN1C(=O)COc2c(C(=O)NC3CN4CCC3CC4)cc(Cl)cc21 (centres undefined)
inactive: [9] | [1] | [7] | [8] | [10]

Cc1ncsc1CCCl
inactive: [11] | [1] | [12] | [3] | [4] | [5] | [6] | [7] | [13] | [8] | [10]

CC(C)(C)NCC(O)c1ccccc1Cl (centres undefined)
inactive: [11] | [12] | [3] | [4] | [5] | [6] | [7] | [13] | [8] | [10] | [14]

CNC(C)(C)Cc1ccccc1
inactive: [1] | [2] | [3] | [4] | [5] | [6] | [7] | [8] | [10] | [14]

COc1cccc2c1C(=O)c1c(O)c3c(c(O)c1C2=O)C[C@@](O)(C(=O)CO)CC3OC1CC(N2CCOC(OC)C2)C(O)C(C)O1 (some centres undefined)
inactive: [3] | [5] | [6] | [7]
active: [9] 93 nM

O=C(CCCN1CCC2(CC1)C(=O)NCN2c1ccccc1)c1ccc(F)cc1
active: [16] 5.62 µM and 2.24 µM and 3.16 µM
inactive: [11] | [1] | [12] | [3] | [15] | [13] | [8] | [14]

C[C@]12CC[C@H]3[C@@H](CCC4=CC(=O)CC[C@@H]43)[C@@H]1CC[C@@H]2OC(=O)CCC1CCCCC1
inactive: [1] | [2] | [3] | [4] | [5] | [6] | [7] | [8] | [10] | [14]
